Measurements taken from the supplement of paper PMC8728848.
Shown is part of a subset that was picked to be rich in the strongest signals.

Key:
Assay in all cases: glycan array binding signal (z-score within array); higher = stronger binding
Conditions in all cases: glycan notation: IUPAC condensed, linker removed
Fuc(a1-2)Gal(b1-3)GalNAc = biological target: Fuc(a1-2)Gal(b1-3)GalNAc
Summary of the method: (§1)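 Glycan array binding is given as a within-array Z-score, which can be read as non-binding when negative. The arrays, 3228 of them, came from the Consortium for Functional Glycomics database and were retained only where the protein sequence was available. Z-scores were averaged across arrays of the same protein sequence at different concentrations or buffers and across linkers.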

[1] = biological target: Fuc(a1-2)Gal(b1-3)GalNAc(a1-3)[Fuc(a1-2)]Gal(b1-4)GlcNAc
Summary of the method: as §1

Fuc(a1-2)Gal(b1-3)GlcNAc = biological target: Fuc(a1-2)Gal(b1-3)GlcNAc
Summary of the method: as §1

[2] = biological target: Fuc(a1-2)Gal(b1-3)GlcNAc(b1-2)Man(a1-3)[Fuc(a1-2)Gal(b1-3)GlcNAc(b1-2)Man(a1-6)]Man(b1-4)GlcNAc(b1-4)GlcNAc
Summary of the method: as §1

[3] = biological target: Fuc(a1-2)Gal(b1-3)GlcNAc(b1-3)Gal(b1-4)Glc
Summary of the method: as §1

Fuc(a1-2)Gal(b1-4)Glc6S = biological target: Fuc(a1-2)Gal(b1-4)Glc6S
Summary of the method: as §1

[4] = biological target: Fuc(a1-2)Gal(b1-4)GlcNAc(b1-3)Gal(b1-4)GlcNAc(b1-2)Man(a1-3)[Fuc(a1-2)Gal(b1-4)GlcNAc(b1-3)Gal(b1-4)GlcNAc(b1-2)Man(a1-6)]Man(b1-4)GlcNAc(b1-4)GlcNAc
Summary of the method: as §1

[5] = biological target: Fuc(a1-2)[Gal(a1-3)]Gal(b1-3)GlcNAc
Summary of the method: as §1

[6] = biological target: Fuc(a1-2)[Gal(a1-3)]Gal(b1-3)GlcNAc(b1-2)Man(a1-3)[Fuc(a1-2)[Gal(a1-3)]Gal(b1-3)GlcNAc(b1-2)Man(a1-6)]Man(b1-4)GlcNAc(b1-4)GlcNAc
Summary of the method: as §1

[7] = biological target: Fuc(a1-2)[Gal(a1-3)]Gal(b1-4)GlcNAc
Summary of the method: as §1

[8] = biological target: Fuc(a1-2)[Gal(a1-3)]Gal(b1-4)[Fuc(a1-3)]Glc
Summary of the method: as §1

[9] = biological target: Fuc(a1-2)[GalNAc(a1-3)]Gal
Summary of the method: as §1

[10] = biological target: Fuc(a1-2)[GalNAc(a1-3)]Gal(b1-3)GalNAc(b1-3)Gal(a1-4)Gal(b1-4)Glc
Summary of the method: as §1

[11] = biological target: Fuc(a1-2)[GalNAc(a1-3)]Gal(b1-3)GlcNAc(b1-2)Man(a1-3)[Fuc(a1-2)[GalNAc(a1-3)]Gal(b1-3)GlcNAc(b1-2)Man(a1-6)]Man(b1-4)GlcNAc(b1-4)GlcNAc
Summary of the method: as §1

[12] = biological target: Fuc(a1-2)[GalNAc(a1-3)]Gal(b1-4)Glc
Summary of the method: as §1

[13] = biological target: Fuc(a1-3)[Gal(b1-4)]GlcNAc(b1-6)[Gal(b1-3)GlcNAc(b1-3)]Gal(b1-4)Glc
Summary of the method: as §1

Fuc(a1-4)GlcNAc = biological target: Fuc(a1-4)GlcNAc
Summary of the method: as §1

[14] = biological target: Gal(a1-3)Gal(b1-4)GlcNAc(b1-2)Man(a1-3)[Gal(a1-3)Gal(b1-4)GlcNAc(b1-2)Man(a1-6)]Man(b1-4)GlcNAc(b1-4)GlcNAc
Summary of the method: as §1

[15] = biological target: Gal(a1-4)Gal(b1-3)GlcNAc(b1-2)Man(a1-3)[Gal(a1-4)Gal(b1-3)GlcNAc(b1-2)Man(a1-6)]Man(b1-4)GlcNAc(b1-4)GlcNAc
Summary of the method: as §1

[16] = biological target: Gal(a1-4)Gal(b1-4)GlcNAc(b1-3)Gal(b1-4)Glc
Summary of the method: as §1

Gal(a1-4)GlcNAc = biological target: Gal(a1-4)GlcNAc
Summary of the method: as §1

Gal(b1-3)GlcNAc(b1-2)Man = biological target: Gal(b1-3)GlcNAc(b1-2)Man
Summary of the method: as §1

[17] = biological target: Gal(b1-3)GlcNAc(b1-2)[Gal(b1-3)GlcNAc(b1-6)]Man(a1-6)[Gal(b1-3)GlcNAc(b1-2)Man(a1-3)]Man(b1-4)GlcNAc(b1-4)GlcNAc
Summary of the method: as §1

[18] = biological target: Gal(b1-3)GlcNAc(b1-3)Gal(b1-3)GlcNAc
Summary of the method: as §1

[19] = biological target: Gal(b1-3)GlcNAc(b1-3)Gal(b1-4)[Fuc(a1-3)]GlcNAc
Summary of the method: as §1

[20] = biological target: Gal(b1-3)GlcNAc(b1-6)Gal(b1-4)GlcNAc
Summary of the method: as §1

[21] = biological target: Gal(b1-3)GlcNAc(b1-6)GalNAc
Summary of the method: as §1

Gal(b1-4)GlcNAc = biological target: Gal(b1-4)GlcNAc
Summary of the method: as §1

[22] = biological target: Gal(b1-4)GlcNAc(a1-6)Gal(b1-4)GlcNAc
Summary of the method: as §1

Gal(b1-4)GlcNAc(b1-2)Man = biological target: Gal(b1-4)GlcNAc(b1-2)Man
Summary of the method: as §1

[23] = biological target: Gal(b1-4)GlcNAc(b1-2)Man(a1-3)Man(b1-4)GlcNAc(b1-4)GlcNAc
Summary of the method: as §1

[24] = biological target: Gal(b1-4)GlcNAc(b1-2)Man(a1-3)[GlcNAc(b1-2)Man(a1-6)]Man(b1-4)GlcNAc(b1-4)GlcNAc
Summary of the method: as §1

[25] = biological target: Gal(b1-4)GlcNAc(b1-3)Gal(b1-4)Glc
Summary of the method: as §1

B1: PX14379A-bvu-539-28-539 (Bacteroides vulgatus) (protein)
chain: EPYSEIIEEDYVPTEADEIALLATTYSQLRFVMDWYGLFDLQEESGDVIVTPTRPNGWDDGGTYKQMHKHTWDNQQGQPQSIWDYCYKGIANANKILKRADEGFFTEESKPKVVAEVKGVRALWYSILCDTHGNIPIQTSFSEEVPVQSTRKQVFDFIINELKEVMPNLPTEVNKSTYGRLTQWGAKCLMARMYLNAGVYTGTPMWNECLEQCNDIINSGLFSLETNYTDIFKTENSGCVETIFAIPYDEVYNEGDNNGPVFGAHMKFLSSNSRKVFNMQTTPWGGSAANPQFINSYDPDDMRLKYTWLQGDQYSPDGVLITTFPNKLPSIYKTDTDDGYRVGKYEIKVGAKSLLSNDFPYFRYTEVLLMKAECLLRLGQNETEAAHIVSQIRERAFRESAHPEKATVDAAWLKGDTHINYGTLDEKGQIDDAGNTEVVELGGLYDEWGWEFAAEARRRTDMIRFGTYQKKSWFNHTPTANDLNGNSILFPIHLDHLNTNPNLQQNPGYAGK
**Q.** With B1 as the binder, how does the “glycan array binding signal (z-score)” value (Fuc(a1-2)Gal(b1-3)GalNAc) read?
**A.** -0.448

**Q.** And the “glycan array binding signal (z-score)” value [1]?
**A.** -0.426

**Q.** And the “glycan array binding signal (z-score)” value (Fuc(a1-2)Gal(b1-3)GlcNAc)?
**A.** -0.263

**Q.** And the “glycan array binding signal (z-score)” value [2]?
**A.** 8.31

**Q.** What about the “glycan array binding signal (z-score)” value [3] of the same binder?
**A.** -0.301

**Q.** And the “glycan array binding signal (z-score)” value (Fuc(a1-2)Gal(b1-4)Glc6S)?
**A.** -0.232

**Q.** What about the “glycan array binding signal (z-score)” value [4] of the same binder?
**A.** 2.29

**Q.** And the “glycan array binding signal (z-score)” value [5]?
**A.** -0.419

**Q.** What about the “glycan array binding signal (z-score)” value [6] of the same binder?
**A.** 9.25

**Q.** And the “glycan array binding signal (z-score)” value [7]?
**A.** -0.199

**Q.** And the “glycan array binding signal (z-score)” value [8]?
**A.** -0.231

**Q.** What about the “glycan array binding signal (z-score)” value [9] of the same binder?
**A.** -0.215

**Q.** What about the “glycan array binding signal (z-score)” value [10] of the same binder?
**A.** -0.369

**Q.** And the “glycan array binding signal (z-score)” value [11]?
**A.** 1.23

**Q.** What about the “glycan array binding signal (z-score)” value [12] of the same binder?
**A.** -0.321

**Q.** What about the “glycan array binding signal (z-score)” value [13] of the same binder?
**A.** -0.44

**Q.** And the “glycan array binding signal (z-score)” value (Fuc(a1-4)GlcNAc)?
**A.** -0.18

**Q.** And the “glycan array binding signal (z-score)” value [14]?
**A.** 3

**Q.** And the “glycan array binding signal (z-score)” value [15]?
**A.** 0.016

**Q.** What about the “glycan array binding signal (z-score)” value [16] of the same binder?
**A.** -0.391

**Q.** What about the “glycan array binding signal (z-score)” value (Gal(a1-4)GlcNAc) of the same binder?
**A.** -0.226

**Q.** What about the “glycan array binding signal (z-score)” value (Gal(b1-3)GlcNAc(b1-2)Man) of the same binder?
**A.** 0.056

**Q.** What about the “glycan array binding signal (z-score)” value [17] of the same binder?
**A.** 5.87

**Q.** What about the “glycan array binding signal (z-score)” value [18] of the same binder?
**A.** 0.03

**Q.** What about the “glycan array binding signal (z-score)” value [19] of the same binder?
**A.** -0.515

**Q.** And the “glycan array binding signal (z-score)” value [20]?
**A.** -0.27

**Q.** What about the “glycan array binding signal (z-score)” value [21] of the same binder?
**A.** -0.344

**Q.** What about the “glycan array binding signal (z-score)” value (Gal(b1-4)GlcNAc) of the same binder?
**A.** -0.29

**Q.** What about the “glycan array binding signal (z-score)” value [22] of the same binder?
**A.** -0.203

**Q.** What about the “glycan array binding signal (z-score)” value (Gal(b1-4)GlcNAc(b1-2)Man) of the same binder?
**A.** -0.28

**Q.** What about the “glycan array binding signal (z-score)” value [23] of the same binder?
**A.** 0.346

**Q.** And the “glycan array binding signal (z-score)” value [24]?
**A.** 3.64

**Q.** And the “glycan array binding signal (z-score)” value [25]?
**A.** -0.017
